{
  "source": "PubChem BioAssay AID1259418",
  "about": "(Broad Institute, 2018)",
  "note": "Out of some 3,400 compounds screened, about 840 (25%) were called active. Another 11% or so got no clear call; they are omitted.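 Rule for the calls: active = fitted half-maximal concentration of signal decrease at or below twice the sample's top tested concentration; inconclusive = flat curve between -70 and -30 percent, or poor fit; inactive = flat within 30 percent, signal rise, or potency above limit.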 Not all results are given here. Results with a measured potency or affinity are listed apart.",
  "data": [
    {"experiment": "T. gondii growth inhibition with IFN-gamma, dose response, cell-based, ME49Luc, HeLa, luciferase, 72 h (AID 1259418)", "conditions": "T. gondii ME49Luc in IFN-y HeLa, stronger effect = lower value, -100% = high-dose IFN-γ control wells; at 19.5 µM unless noted", "values": [
      {"smiles": "CCC(C(=O)N1CCC2(CC1)Nc1cc(OC)ccc1-n1cccc12)c1ccccc1", "note": "(stereo not given)", "max activity": "9.09% [at 0.35 µM] (inactive)"},
      {"smiles": "O=C(CCC1N=C2c3ccccc3N=C(SCc3cccc(F)c3)N2C1=O)NCCc1ccccc1", "note": "(stereo not given)", "max activity": "28.7% (inactive)"},
      {"smiles": "N#CCSC1=Nc2ccccc2C2=NC(CCC(=O)NCCc3ccccc3)C(=O)N12", "note": "(stereo not given)", "max activity": "23.8% [at 0.16 µM] (inactive)"},
      {"smiles": "CCOC(=O)CSC1=Nc2ccccc2C2=NC(CCC(=O)NCCc3ccccc3)C(=O)N12", "note": "(stereo not given)", "max activity": "12.5% (inactive)"},
      {"smiles": "O=C(CC1N=C2c3ccccc3N=C(SCc3cccc(F)c3)N2C1=O)NCc1ccc(F)cc1", "note": "(stereo not given)", "max activity": "31.4% [at 2.6 µM] (inactive)"},
      {"smiles": "COc1ccccc1CNC(=O)CCC1N=C2c3ccccc3N=C(SCc3ccc(C)cc3)N2C1=O", "note": "(stereo not given)", "max activity": "16.9% [at 0.16 µM] (inactive)"},
      {"smiles": "O=C(CC1N=C2c3ccccc3N=C(SCc3ccc(F)cc3)N2C1=O)NCc1ccccc1", "note": "(stereo not given)", "max activity": "12.9% [at 10 µM] (inactive)"},
      {"smiles": "CN(C)Cc1noc2c1CN(Cc1nccn1C)CC2", "max activity": "50.1% (inactive)"},
      {"smiles": "COc1cc(NC(=O)CN2CCC3(CC2)N=C(c2cccc(C)c2)C(=O)N3)cc(OC)c1", "max activity": "-9.06% [at 2.6 µM] (inactive)"},
      {"smiles": "Cc1ccc(-c2nc(Cn3nnc(-c4nc(-c5ccc6c(c5)OCO6)no4)c3C)c(C)o2)cc1", "max activity": "17.5% [at 0.68 µM] (inactive)"},
      {"smiles": "COc1cc(OC)cc(C(=O)N2CCC3(CC2)Nc2ccc(Cl)cc2-n2cccc23)c1", "max activity": "-6.3% [at 5 µM] (inactive)"},
      {"smiles": "COc1ccccc1N1CCN(c2nc(-c3ccc(Cl)cc3)nc3ccccc23)CC1", "max activity": "8.55% [at 5 µM] (inactive)"},
      {"smiles": "Cc1noc(C)c1C1CCCN1C(=O)Cn1nc(C(F)(F)F)cc1C", "note": "(stereo not given)", "max activity": "-9.96% [at 0.35 µM] (inactive)"},
      {"smiles": "COc1ccc(-c2nc(N3CCCCCC3)c3ccccc3n2)cc1", "max activity": "11.2% [at 0.16 µM] (inactive)"},
      {"smiles": "COc1ccc(-c2nc(N3CCN(c4ccccc4)CC3)c3ccccc3n2)cc1", "max activity": "18.5% (inactive)"},
      {"smiles": "COc1ccc(-c2nc(N3CCC(N4CCCCC4)CC3)c3ccccc3n2)cc1", "max activity": "-13.2% [at 10 µM] (inactive)"},
      {"smiles": "COc1ccc(-c2nc(N3CCCCC3)c3ccccc3n2)cc1", "max activity": "24.4% (inactive)"},
      {"smiles": "COc1ccc(-c2nc(N3CCCC3)c3ccccc3n2)cc1", "max activity": "-15.5% [at 2.6 µM] (inactive)"},
      {"smiles": "Clc1ccc(-c2nc(N3CCC4(CC3)OCCO4)c3ccccc3n2)cc1", "max activity": "-8.6% [at 10 µM] (inactive)"},
      {"smiles": "COc1ccc(-c2nc(N3CCN(Cc4ccccc4)CC3)c3ccccc3n2)cc1", "max activity": "20.1% (inactive)"},
      {"smiles": "COc1ccc(-c2nc(N3CCN(c4ccc(OC)cc4)CC3)c3ccccc3n2)cc1", "max activity": "51.6% (inactive)"},
      {"smiles": "CCc1ccc(C(=O)N2CCC3(CC2)Nc2cc(OC)ccc2-n2cccc23)cc1", "max activity": "8.15% [at 0.68 µM] (inactive)"},
      {"smiles": "CC(=O)N1CCC(N(C)Cc2cc(C(C)(C)C)n[nH]2)CC1", "max activity": "35.9% (inactive)"},
      {"smiles": "COc1ccc(-c2noc(-c3nnn(Cc4nc(-c5ccccc5OC)oc4C)c3C)n2)cc1", "max activity": "15.5% [at 5 µM] (inactive)"},
      {"smiles": "COc1cc(OC)cc(C(=O)N2CSC[C@@H]2C(=O)NCCc2csc(-c3ccccc3)n2)c1", "max activity": "23.7% (inactive)"},
      {"smiles": "COc1ccc(-c2nc3c(s2)CN(S(=O)(=O)c2cccc(Cl)c2C)CC3)cc1", "max activity": "10.3% [at 10 µM] (inactive)"},
      {"smiles": "CCc1ccccc1S(=O)(=O)N1CCc2nc(-c3cccc(OC)c3)sc2C1", "max activity": "-7.33% [at 0.35 µM] (inactive)"},
      {"smiles": "COc1cccc(-c2nc3c(s2)CN(S(=O)(=O)c2cc(C)cc(C)c2)CC3)c1", "max activity": "-33.8% [at 0.16 µM] (inactive)"},
      {"smiles": "COc1ccc(S(=O)(=O)N2CCc3nc(-c4cccc(OC)c4)sc3C2)cc1", "max activity": "-10.4% [at 0.16 µM] (inactive)"},
      {"smiles": "CCc1ccccc1S(=O)(=O)N1CCc2nc(-c3ccccc3)sc2C1", "max activity": "115% [at 10 µM] (inactive)"},
      {"smiles": "COc1cccc(-c2nc3c(s2)CN(S(=O)(=O)c2ccccc2Cl)CC3)c1", "max activity": "5.54% [at 10 µM] (inactive)"},
      {"smiles": "COc1ccc(-c2nc3c(s2)CN(S(=O)(=O)c2cc(OC)ccc2OC)CC3)cc1", "max activity": "28% (inactive)"},
      {"smiles": "COc1cccc(-c2nc3c(s2)CN(S(=O)(=O)c2cccc(C)c2)CC3)c1", "max activity": "-6.22% [at 2.6 µM] (inactive)"},
      {"smiles": "Cc1ccc(-c2nc(CSc3nc4c(c(=O)[nH]3)CN(Cc3ccc(Cl)cc3)CC4)c(C)o2)cc1", "max activity": "23.9% (inactive)"},
      {"smiles": "O=C(Cn1cccc1-c1nc(-c2ccc(Cl)cc2)cs1)N1CCC2(CC1)OCCO2", "max activity": "-6.36% [at 10 µM] (inactive)"},
      {"smiles": "O=C1CCc2cc(S(=O)(=O)N3CCN(c4ccc(F)cc4)CC3)cc3c2N1CCC3", "max activity": "10.7% [at 2.6 µM] (inactive)"},
      {"smiles": "CCOC(=O)c1cccc(NC(=O)Nc2ccc(-c3nc(-c4ccc(C)cc4)co3)cc2)c1", "max activity": "67.3% (inactive)"},
      {"smiles": "COc1ccc(-c2nc3c(s2)CN(C(=O)Nc2ccc(Br)cc2)CC3)cc1", "max activity": "26.4% [at 10 µM] (inactive)"},
      {"smiles": "Cc1nc(-c2ccccc2)sc1C(=O)Nc1ccc(-n2c(C)nc3ccccc3c2=O)cc1", "max activity": "-25.8% (inactive)"},
      {"smiles": "CC1CCN(C(=O)c2ccc(-c3csc(C4CC4)n3)cc2)CC1", "max activity": "6.7% (inactive)"},
      {"smiles": "CCN1C(=O)CCc2cc(NC(=O)Cc3c(F)cccc3Cl)ccc21", "max activity": "7.81% (inactive)"},
      {"smiles": "O=C(Nc1ccc(-c2nc(-c3ccccc3)co2)cc1)c1ccc(Br)o1", "max activity": "25.6% (inactive)"},
      {"smiles": "Cc1ccc2c(c1C)-n1cccc1C1(CCN(C(=O)c3cccs3)CC1)N2", "max activity": "-15.1% [at 5 µM] (inactive)"},
      {"smiles": "COc1ccc(-c2nc(N3CCC(C)CC3)c3ccccc3n2)cc1", "max activity": "21.8% (inactive)"},
      {"smiles": "COc1ccc(OCC(=O)N2CCC[C@@H]2C(=O)NCCc2csc(-c3ccccc3)n2)cc1", "max activity": "10.2% [at 0.16 µM] (inactive)"},
      {"smiles": "CCCN1CCN(CCCNc2nc(-c3ccc(Cl)cc3)nc3ccccc23)CC1", "max activity": "-50.1% [at 1.35 µM] (inactive)"},
      {"smiles": "COc1ccc(N2CCN(CCNc3nc(-c4ccc(Cl)cc4)nc4ccccc34)CC2)cc1", "max activity": "22% [at 0.68 µM] (inactive)"},
      {"smiles": "COc1ccc(-c2nc(NCCCN3CCN(c4cc(C)ccc4C)CC3)c3ccccc3n2)cc1", "max activity": "21.7% (inactive)"},
      {"smiles": "COc1ccc(-c2nc(NCCCN3CCCC3)c3ccccc3n2)cc1", "max activity": "15.7% (inactive)"},
      {"smiles": "COc1ccc(-c2nc(NCCCN3CCN(c4ccc(F)cc4)CC3)c3ccccc3n2)cc1", "max activity": "-17.2% [at 0.35 µM] (inactive)"},
      {"smiles": "COc1ccc(-c2nc(NCCN3CCN(c4ccc(OC)cc4)CC3)c3ccccc3n2)cc1", "max activity": "15.4% [at 0.16 µM] (inactive)"},
      {"smiles": "O=C(NCCc1csc(-c2ccccc2)n1)[C@H]1CCCN1C(=O)c1cccc(Cl)c1", "max activity": "-10.8% [at 0.35 µM] (inactive)"},
      {"smiles": "Cc1cccc(-c2nc(Cn3nnc(-c4nc(-c5cccc(F)c5)no4)c3C)c(C)o2)c1", "max activity": "-7.79% [at 1.35 µM] (inactive)"},
      {"smiles": "COc1ccccc1-c1nc(Cn2nnc(-c3nc(-c4ccccc4C)no3)c2C)c(C)o1", "max activity": "11.1% [at 0.16 µM] (inactive)"},
      {"smiles": "COc1ccc(-c2nc(NCc3ccccc3Cl)c3ccccc3n2)cc1", "max activity": "7.56% [at 0.16 µM] (inactive)"},
      {"smiles": "COc1ccccc1CNC(=O)CC1N=C2c3ccccc3N=C(SCC#N)N2C1=O", "note": "(stereo not given)", "max activity": "42.4% [at 10 µM] (inactive)"},
      {"smiles": "COc1cc(OC)cc(-c2noc(-c3nnn(Cc4nc(-c5ccc(C)cc5)oc4C)c3C)n2)c1", "max activity": "10.5% [at 0.16 µM] (inactive)"},
      {"smiles": "CC1CCCCN1C(=O)c1ccnn1-c1ccc2ccc(-c3ccccc3)cn12", "note": "(stereo not given)", "max activity": "31.6% (inactive)"},
      {"smiles": "Cc1ccc(NC(=O)N2CCN(Cc3nc(-c4ccccc4C)oc3C)CC2)cc1C", "max activity": "8.71% [at 0.68 µM] (inactive)"},
      {"smiles": "COc1ccc(-c2nc(NCCCN3CCC(Cc4ccccc4)CC3)c3ccccc3n2)cc1", "max activity": "-19.1% [at 0.35 µM] (inactive)"},
      {"smiles": "CCC(CN1CCOCC1)Nc1nc(-c2ccc(OC)cc2)nc2ccccc12", "note": "(stereo not given)", "max activity": "27.4% (inactive)"},
      {"smiles": "O=C(NCCc1c[nH]c2ccccc12)c1cc(-c2ccccn2)nc2ccccc12", "max activity": "15.3% [at 0.68 µM] (inactive)"},
      {"smiles": "CCCc1ccc(S(=O)(=O)N2CCc3nc(-c4ccc(OCC)cc4)sc3C2)cc1", "max activity": "88.1% (inactive)"},
      {"smiles": "Cc1ccc(CN2CC[C@H]3CO[C@@H](CNC(=O)C4CC4)[C@@H]3C2)cc1", "max activity": "18.5% (inactive)"},
      {"smiles": "O=C1N(CC2CC2)CCC12CCCN(Cc1cncc(Cl)c1)CC2", "note": "(stereo not given)", "max activity": "33.7% (inactive)"},
      {"smiles": "COc1cccc(N(Cc2nc(-c3ccc(OC(C)C)cc3)oc2C)S(=O)(=O)c2ccccc2)c1", "max activity": "4.32% [at 10 µM] (inactive)"},
      {"smiles": "COc1cccc(N(Cc2nc(-c3ccc(C)cc3)oc2C)S(=O)(=O)c2ccccc2)c1", "max activity": "-10.4% [at 10 µM] (inactive)"},
      {"smiles": "COc1ccc(CNC(=O)CC2N=C3c4ccccc4N=C(SCc4cc(=O)n5ccccc5n4)N3C2=O)cc1", "note": "(stereo not given)", "max activity": "19.7% [at 2.6 µM] (inactive)"},
      {"smiles": "CCOC(=O)c1c(C)[nH]c(-c2ccccc2)c1-c1ccccc1", "max activity": "20.8% [at 10 µM] (inactive)"},
      {"smiles": "CCc1ccc(NC(=O)Nc2ccc(-c3nc(-c4ccc(C)cc4)co3)cc2)cc1", "max activity": "11.2% [at 0.16 µM] (inactive)"},
      {"smiles": "COc1ccc(CNC2=NCCNC23CCN(S(=O)(=O)c2cccs2)CC3)cc1", "max activity": "-8.27% [at 0.35 µM] (inactive)"},
      {"smiles": "Cc1ccc(S(=O)(=O)N2CCC3(CC2)NCCN=C3NCc2ccc(F)cc2)c(C)c1", "max activity": "-23.4% (inactive)"},
      {"smiles": "CCc1ccc(S(=O)(=O)N2CCC3(CC2)NCCN=C3NCc2cccc(OC)c2)cc1", "max activity": "-9.5% [at 0.68 µM] (inactive)"},
      {"smiles": "Cc1ccc(S(=O)(=O)N2CCC3(CC2)NCCN=C3NCc2cccc(F)c2)c(C)c1", "max activity": "-19.4% [at 10 µM] (inactive)"},
      {"smiles": "CN(C)C(=O)c1ccc(-c2ccc([C@H]3[C@@H](CO)N4C(=O)CN(C(=O)CC5CC5)C[C@@H]34)cc2)cc1", "max activity": "20.3% (inactive)"}
    ]}
  ]
}
